The list is not random: actives were taken first. Their share in the collection is about 1.8%.
UHRF1 MBD2 ctr: blocks human UHRF1 binding to methylated DNA; hit rate 0.75% among 370,000; Q96T88; UHRF1 binding to methylated oligo, TR-FRET; inhibition, % at 4.4 µM; in the data active = inhibition above about 21%;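 also: UHRF1 SRA domain binding a hemimethylated CpG hairpin DNA probe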
UBC13 polyUb: inhibitors of human UBC13 polyubiquitin chain formation | inhibition, % at 20 µM | P61088 | AID 485273 | TR-FRET | hit rate 0.47% among 330,000; in the data active = inhibition above about 45%, passing the limit was not always enough
Neddylation inh: blocks human cullin neddylation | P61081+Q13564 | TR-FRET cullin neddylation, biochemical | calls only at 25 µM | hit rate 0.58% among 360,000 | AID 651699; in the data active = inhibition above about 36%
MBD2 DNA inh: blocks human MBD2 binding to methylated DNA. inhibition, % at 4.4 µM. TR-FRET, MBD2 binding to methylated oligonucleotide. hit rate 0.31% among 370,000. Q9UBB5; in the data active = inhibition above about 13%
Neddyl conf: confirmation of human cullin neddylation inhibitors. calls only at 25 µM. AID 652217. hit rate 13% among 1,800. TR-FRET cullin neddylation biochemical assay. shares compounds with Neddylation inh; in the data active = inhibition above about 40%;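 also: neddylation substrate is the cullin 1 ring ligase complex with SKP2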
Large screens that a line does not name were inactive (follow-up assays come after a bar, where shown).

CC(=O)Nc1ccc(NC(=O)CSc2nnc(CC(C)O)n2-c2ccccc2)cc1 (centres undefined)	none
CNc1c(NS(=O)(=O)c2ccc(C(C)(C)C)cc2)c(=O)oc2ccccc12	Neddylation inh active | Neddyl conf inactive
Cc1cc(-c2nn(-c3ccccc3)cc2/C=C2\SC(N)=NC2=O)ccc1OC(C)C	Neddylation inh active | Neddyl conf inactive
COc1ccc(OC)c(/C=N\NC(=O)c2ccc(=O)n(C)c2)c1	none
Cn1c(=O)c2c(ncn2CC(COCc2ccc(Cl)cc2)OCc2ccc(Cl)cc2)n(C)c1=O (centres undefined)	none
N#Cc1cc(C#N)c(SCC(=O)NCC2CCCO2)nc1N (centres undefined)	none
COc1ccc(CC(=O)NNc2ncnc3c2cnn3Cc2ccccc2)cc1OC	none
CCC(CO)Nc1cccc2c1S(=O)(=O)N(Cc1cn(Cc3cccc(F)c3)nn1)Cc1ccccc1O2 (centres undefined)	none (no result: UBC13 polyUb, Neddylation inh)
Cc1ccc(S(=O)(=O)N2CCCCC2)cc1NC(=O)COC(=O)c1cccn1C	UHRF1 MBD2 ctr 40.0
COCCn1nnnc1C(C(C)C)N(Cc1cccnc1)Cc1cc2cc(OC)ccc2[nH]c1=O (centres undefined)	Neddylation inh active | Neddyl conf inactive
Cc1ccccc1NC(=O)CN1C(=O)COc2ccc(S(=O)(=O)N3CCCC3)cc21	none
CCOc1ccc(C(=O)CCCC(=O)c2ccc(OCC)cc2)cc1	none
CC1CC(C)CN(CCCNC(=O)c2cc3c(=O)[nH]c4ccccc4c3n2C)C1 (centres undefined)	Neddylation inh active | Neddyl conf inactive
CC1CCc2c(sc(N)c2C(N)=O)C1 (centres undefined)	Neddylation inh active | Neddyl conf inactive
Cc1ccc(C(=O)N/N=C/c2ccc(N3CCOCC3)cc2)c(C)c1	Neddylation inh active | Neddyl conf inactive
COC(=O)C1CCN(c2nc3ccccc3nc2C(C#N)C(=O)OCC(C)C)CC1 (centres undefined)	Neddylation inh active | Neddyl conf inactive
CC(=O)Oc1ccc(-c2ccc(C(=O)OCC(=O)N(C)CC(=O)Nc3ccccc3Cl)cc2)cc1	Neddylation inh active | Neddyl conf inactive
CCC(=O)Nc1ccc(C(=O)CSc2nnc(-c3ccc(NS(=O)(=O)CC)cc3)o2)cc1OC	Neddylation inh active | Neddyl conf inactive
CN1C2CCC1/C(=C\c1ccc(F)cc1)C(=O)/C2=C/c1ccc(F)cc1	none
C[C@H](CO)N1C[C@H](C)[C@@H](CN(C)S(=O)(=O)c2ccccc2)Oc2c(NC(=O)c3ccncc3)cccc2C1=O	none
O=C(Nc1cccc(Cl)c1)Nc1nnc(-c2ccncc2)s1	none
CCN(CC)c1ccc(C(=O)N/N=C/c2ccc(OC)cc2OC)cc1	Neddylation inh active | Neddyl conf inactive
COc1ccc(-c2nnc3ccc(SCC(=O)Nc4nccs4)nn23)cc1OC	none
CC(C)(C)NC(=O)C(c1ccnc2ccccc12)n1c(=O)c(-c2ccccc2)nc2ccccc21 (centres undefined)	Neddylation inh active (no result: UBC13 polyUb) | Neddyl conf inactive
CC(C)(C)c1ccc(OCCCN2CCC(C(O)(c3ccccc3)c3ccccc3)CC2)cc1	none (no result: UBC13 polyUb, Neddylation inh)
CCCN1CCN(CCCNC(=O)c2cc3c(=O)oc4ccc(C)cc4c3s2)CC1	none
CN(C)CCN(Cc1cc2cc3c(cc2[nH]c1=O)OCO3)C(=S)NCC1CCCO1 (centres undefined)	Neddylation inh active | Neddyl conf inactive
CCOC(=O)c1cnn2c(N)c(C#N)cnc12	Neddylation inh active | Neddyl conf inactive
CCCN1CCN(C(=O)c2cc3c(s2)-c2ccccc2OC3)CC1	UBC13 polyUb 61
Cc1ccc(/C=N/NC(=O)c2cccc(S(=O)(=O)Nc3cccc(Cl)c3)c2)o1	Neddylation inh active | Neddyl conf inactive
COC(=O)c1c(C(=O)OC)c2cc(C(=O)c3ccccc3)ccn2c1Cl	Neddylation inh active | Neddyl conf inactive
CCc1ccc(-c2cnc3nc[nH]c(=O)c3n2)cc1	Neddylation inh active | Neddyl conf active
COc1cc(/C=C/C(=O)Nc2ccc(N3CCCCC3)c(S(=O)(=O)Nc3ccccc3Cl)c2)cc(OC)c1OC	Neddylation inh active | Neddyl conf inactive
CC(NCc1ccccc1Cl)C(=O)Nc1ccc(S(=O)(=O)N2CCCC2)cc1 (centres undefined)	none
O=C(CN1c2cccc3cccc(c23)S1(=O)=O)N1CCCCC1	Neddylation inh active | Neddyl conf active
COc1cc(/C=C2\SC(=Nc3ccc(F)cc3)N(c3ccc(F)cc3)C2=O)ccc1OCC(=O)O	none (no result: UHRF1 MBD2 ctr, Neddylation inh, MBD2 DNA inh)
Cc1ccc(NS(=O)(=O)c2cccc(C(=O)N/N=C/c3ccc4c(c3)OCCO4)c2)c(C)c1	Neddylation inh active | Neddyl conf inactive
c1ccc(CN2CCN(Cc3c[nH]c4ccccc34)CC2)cc1	none
COCCNc1c2c(c(C#N)c3nc4ccccc4n13)CCCC2	Neddylation inh active | Neddyl conf active
CCOC(=O)c1[nH]c(C)c(C(=O)OC)c1C	none
O=C(c1ccc2nc(-c3ccco3)c(-c3ccco3)nc2c1)N1CCN(c2ccccc2)CC1	none
CCOC(=O)/C=C/C(=O)NNC(=O)c1ccccc1Cl	none
